Laboratory results taken from PubChem BioAssay (NCI).
The panel holds about 83,000 compounds, 20% with a hit somewhere; the sample as a whole holds those more often.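 Single-concentration screen, 48 h exposure, 96-well plates. Endpoint: percent growth. Below 10 = active.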 Calls of active or inactive are those of the source.

Tested on: OVCAR-3 ovarian
Assay: NCI-60 one-dose screen, 48 h (100 = growth as untreated, 0 = no growth, -100 = all killed)
Details: 10 µM unless noted
Procedure: Growth inhibition of the OVCAR-3 human tumor cell line is measured as a screen for anti-cancer activity. Cells are grown in 96 well plates and exposed to the test compound for 48 hours. Compounds are tested at a single concentration, which is 10^-5 M for most compounds. The reported endpoint is percent growth (GI% or GIPRCNT), where numbers from 0 - 100% represent growth inhibition, and numbers from -100% - 0 represent cell death. For example, a value of 40 represents 60% growth inhibition. A value of 0 means no net growth occurred over the course of the experiment. A value of -40 indicates 40% of cells at the beginning of the experiment died by the end of the experiment. A value of -100 means all cells are dead at the end of the experiment.
NCI-60 Human Tumor Cell Lines Screen was performed using the standard one-dose NCI protocol, which is described in more detail at https://dtp.cancer.gov/discovery_development/nci-60/default.htm.
Compounds with GIPRCNT values below 10 were considered active. Activity score was based on GIPRCNT using the following formula: […]
Score is 0 for GIPRCNT values of 100 or above, 50 for GIPRCNT values of 0, and 100 for GIPRCNT values of -100.

Compound	growth
C#CCC1(c2ccc(F)c(F)c2)NS(=O)(=O)c2ccccc21 (stereo not given)	109% (inactive)
CCn1cc(C(=O)O)c(=O)c2cc(F)c(N3CCN(S(=O)(=O)c4ccc(Cl)cc4Cl)CC3)cc21	7.89% (active)
COc1cc2nc(Cl)nc(NCCO)c2cc1OC	111% (inactive)
Cc1cc(N/C=c2\sc3ncnn3c2=O)no1	95.8% (inactive)
Cc1cc(Nc2nc(-c3ccc(F)cc3)nc3ccccc23)n[nH]1	61.5% (inactive)
O=C(Nc1ccccc1)OCC1OCOC(COC(=O)Nc2ccccc2)C1OC(=O)Nc1ccccc1 (stereo not given)	28.8% (inactive)
COc1ccc(-c2nc3sccn3c2-c2ccnc(NCCCNS(=O)(=O)c3ccc(C)cc3)n2)cc1	45.4% (inactive)
O=[N+]([O-])c1c(S(=O)(=O)O)cc2cc(S(=O)(=O)O)ccc2c1[N+](=O)[O-]	104% (inactive)
COc1ccc(C2CC(=O)Nc3c2c(C)nn3-c2nc3ccccc3[nH]2)cc1OC (stereo not given)	83.2% (inactive)
O=C(NNC(=S)Nc1ccccc1)c1ccccn1	33.6% (inactive)
CCCCC[C@@H]1Cc2cc(O)c(C(=O)O)c3c2[C@H](C[C@@]2(CCCO2)O3)O1	107% (inactive)
COc1ccc(-c2nc(-c3nc4ccc(F)cc4[nH]3)cc3c2[nH]c2ccccc23)cc1	42.3% (inactive)
COc1ccc(NC(=S)/N=c2\oc3c(OC)cccc3cc2-c2cc3ccccc3[nH]2)cc1	79.7% (inactive)
COc1cc(-c2n[nH]nc2-c2ccc3c(c2)OCCO3)cc(OC)c1OC	-33.9% (active)
Cc1nc2scc(-c3ccccc3)n2c(=O)c1CCO	100% (inactive)
COc1ccc2c(c1)C(=O)/C(=C/c1ccc(O)cc1)O2	48.7% (inactive)
COc1cccc(NC(=O)Cn2cc3c(=O)oc4ccccc4c3n2)c1	99.1% (inactive)
COc1cc(C2C3=C(COC3=O)Nc3c2ccc2c3CCCC2)cc2c1OCO2 (stereo not given)	-53.1% (active)
C=CCn1c(C)nc2ccc(Nc3nc(Nc4ccc(F)cc4)nc4ccccc34)cc21	51.2% (inactive)
Cc1c(C(=O)NCc2ccccc2)[n+](=O)c2cc(F)ccc2n1[O-]	93.2% (inactive)

Compound	growth
COc1cccc(-n2cc(-c3nc(Cl)c4ccccc4n3)nn2)c1	105% (inactive)
COc1ccc(Cn2cc(COc3cc(/C=C/C(=O)c4cc(OC)c(OC)c(OC)c4)ccc3OC)nn2)cc1	54.3% (inactive)
Cc1ccccc1C(=O)c1ccccc1C(=O)O	107% (inactive)
COc1ccc(/C=C2\Oc3cc(OCCN4CCCC4)ccc3C2=O)c(OC)c1	93.8% (inactive)
O=C1CCC(=O)N1Cc1ccccc1	102% (inactive)
O=C(OCCCCOC(=O)n1cnc2ccccc21)n1cnc2ccccc21	108% (inactive)
COc1cc2c3c(c(=O)oc2cc1OS(=O)(=O)c1ccc(C(F)(F)F)cc1)CCCCC3	87.9% (inactive)
COc1cc(/C=C/C(=O)c2ccccc2O)ccc1OCCCOc1cc2c(cc1OC)C(=O)N1CCC[C@H]1C=N2	-3.51% (active)
CCOC(=O)c1cc(/C(=N\O)c2cc(OC)c(OC)c(OC)c2)n2cc(C)cc(C)c12	-8.99% (active)
COc1ccc(C(=O)/C=C/c2cccc([N+](=O)[O-])c2)c(OC)c1	18.6% (inactive)
CCOC(=O)/C=C\C(=O)NC(N)=O	110% (inactive)
COc1cc(OC)c(C(=O)/C=C/c2cccc(C#N)c2)c(OC)c1	9.13% (active)
CC(Br)C(OC(=O)c1ccccc1Cl)c1cc2c(cc1Br)OCO2 (stereo not given)	89% (inactive)
O=C(Nc1ccc(Cl)cc1)c1cc(-c2ccc(F)cc2)c2sc(=O)[nH]c2n1	14% (inactive)
CCOP(=O)(CCN1CCN(CCCCCOc2cc3c(cc2OC)C(=O)N2CCC[C@H]2C=N3)CC1)OCC	119% (inactive)
COc1cc(OC)c(C(=O)/C=C/c2cccc(C(F)(F)F)c2)c(OC)c1	17.5% (inactive)
CCSc1nnc(Nc2ccc(C(C)C)cc2)s1	106% (inactive)
O=C(CNC(=O)c1cccc2ccccc12)Nc1ccccc1Oc1ccccc1	-30.5% (active)
Cc1cc(C)c2c(=O)[nH]c(SCC(=O)Nc3cccc(S(=O)(=O)N(C)C)c3)nc2n1	111% (inactive)
CC1=NN2C(=NC3=C(CCC/C3=C\c3ccc(Cl)cc3)C2c2ccc(Cl)cc2)S1 (stereo not given)	108% (inactive)
